Inconclusive results are not listed. Calls of active or inactive are those of the source.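 The calls were made as follows: active = cell viability at or below a set limit in both duplicate runs, the limit being the all-compound median minus 4 SD (cut at about 23% in these data, passing the limit was not always enough); inconclusive = no clear call, values can overlap the other calls; inactive = the rest.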

This assay is described as follows: growth suppression of beta-catenin knockout HCT116, pilot screen, human colon tumor cells (AID 823).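 Also: 0% = wells killed by 20 µM Hyamine and 100% = untreated DMSO cell wells.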 The following applies: CellTiter-Glo, 60 h, at 10 µM, hits give low values. In general terms: Cellular ATP, detected with luciferase, serves as a proxy for viable cell number.
What is called viability is a read-out of living cells in per cent, often relative to untreated cells. Take `CCN(CC)CCCNC(=O)c1cc2c(-c3ccc(Cl)cc3)nn(C)c2s1`: the viability was 1.68% (active).

`O=C(NC1CCCC1)C(c1ccc(Cl)cc1)N1CCOCC1` (configuration not stated): the viability was 98.8% (inactive).

Take `COC(=O)c1ccc2c(c1)NC(=O)C1CCCN21` (configuration not stated): the viability is 91.2% (inactive).

Take `O=C(Nc1ccc2c(c1)OCO2)c1ccncc1`: the viability was 87.9% (inactive).

Turning to `COc1ccc(C2C3=C(CC(c4ccco4)CC3=O)Nc3ccccc3N2C(C)=O)cc1` (configuration not stated), the viability is 93.5% (inactive).

Regarding `COc1cc(NC(=O)c2cc(C(C)C)on2)cc(OC)c1OC`, the viability is 95.2% (inactive).

`COc1ccc2ccccc2c1C1CC(=O)N2CN(C3CCCCC3)CSC2=C1C#N` (configuration not stated): the viability was 81.3% (inactive).

Turning to `CCC(=O)c1ccc(OCC(=O)Nc2nn3cnnc3s2)cc1`, the viability was 104% (inactive).

For `CCOC(=O)N1CCC(Nc2c(N3CCN(c4cc(Cl)ccc4C)CC3)c(=O)c2=O)CC1`, the viability is 71.9% (inactive).

Consider `c1ccc(Sc2nc(N3CCCCC3)nc(N3CCCCC3)n2)nc1`, for which the viability is 89.3% (inactive).

`Cn1c(=O)c2c(nc(NCc3ccccc3)n2Cc2ccc(F)cc2)n(C)c1=O`: the viability is 65.9% (inactive).

With `COc1ccc(-n2nnc3c(=O)n(CC(=O)N4CCCCC4)cnc32)cc1`, the viability is 96.1% (inactive).

As to `CCN(CC)CC(=O)Nc1cc(C)c2c(=O)oc3ccccc3c2n1`, the viability is 96.1% (inactive).

As for `Nn1c(SCc2ccccc2)nnc1-c1ccco1`, the viability was 99.2% (inactive).

Regarding `c1ccc(OCc2nnc3sc(C4COc5ccccc5O4)nn23)cc1` (configuration not stated), the viability is 99.4% (inactive).

Turning to `Cn1cnnc1SCc1ccc(C#N)cc1Cl`, the viability was 99.7% (inactive).

For `CCOc1ccc(C2C(C(=O)NC)=C(C)Nc3nc4ccccc4n32)cc1OC` (configuration not stated), the viability is 98.8% (inactive).

The record behind these values is PubChem BioAssay.
